# Laboratory results reported in publication PMC7862700, “An all-to-all approach to the identification of sequence-specific readers for epigenetic DNA modifications on cytosine”.
# Legend:
# Test in all cases: DAPPL (digital affinity profiling via proximity ligation, sequencing); 10 mM Tris-HCl pH 7.5, 50 mM NaCl, 1 mM DTT, 4% glycerol, room temperature, 30 min; GST-TFs on glutathione beads, 16-mer random dsDNA library, 0.1% formaldehyde crosslink after washing; high values mean tight binding
# FLI1 = target: T1, FLI1 (Homo sapiens, UniProt Q01543 1-452); settings: protein: recombinant; tags: N-terminal GST; dsDNA, one strand shown
# T1 sequence: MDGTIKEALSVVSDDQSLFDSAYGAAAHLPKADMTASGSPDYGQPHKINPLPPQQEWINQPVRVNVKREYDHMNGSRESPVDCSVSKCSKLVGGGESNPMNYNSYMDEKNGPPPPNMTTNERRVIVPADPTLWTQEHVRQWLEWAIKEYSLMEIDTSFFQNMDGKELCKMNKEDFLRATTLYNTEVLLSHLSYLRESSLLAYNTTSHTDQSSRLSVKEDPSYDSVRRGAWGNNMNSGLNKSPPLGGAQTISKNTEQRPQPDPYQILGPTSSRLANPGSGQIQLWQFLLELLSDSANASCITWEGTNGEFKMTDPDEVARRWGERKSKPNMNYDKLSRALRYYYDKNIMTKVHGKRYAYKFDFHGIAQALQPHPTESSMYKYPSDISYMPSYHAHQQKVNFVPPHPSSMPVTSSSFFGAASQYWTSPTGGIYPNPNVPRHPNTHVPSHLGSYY
# Procedure, shortened: (§1)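 Human transcription factors carrying a GST fusion were produced in yeast, bound to glutathione beads, tagged with DNA barcodes and pooled together with a tag-only sample. Each pool was held with 200 nmole of a random double-stranded 16-mer DNA library in Tris/NaCl/DTT/glycerol buffer for 30 min at room temperature, then washed, crosslinked in 0.1% formaldehyde, proximity-ligated with BsaI/T4 ligase (1 h, 37 °C), PCR-amplified and sequenced on an Illumina NextSeq500. Binding signal is the read frequency of each hexamer for a given factor divided by its frequency in the tag-only sample.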
# ELK1 = target: T2, ELK1 (Homo sapiens, UniProt P19419 1-428); settings: protein: recombinant; tags: N-terminal GST; dsDNA, one strand shown
# T2 sequence: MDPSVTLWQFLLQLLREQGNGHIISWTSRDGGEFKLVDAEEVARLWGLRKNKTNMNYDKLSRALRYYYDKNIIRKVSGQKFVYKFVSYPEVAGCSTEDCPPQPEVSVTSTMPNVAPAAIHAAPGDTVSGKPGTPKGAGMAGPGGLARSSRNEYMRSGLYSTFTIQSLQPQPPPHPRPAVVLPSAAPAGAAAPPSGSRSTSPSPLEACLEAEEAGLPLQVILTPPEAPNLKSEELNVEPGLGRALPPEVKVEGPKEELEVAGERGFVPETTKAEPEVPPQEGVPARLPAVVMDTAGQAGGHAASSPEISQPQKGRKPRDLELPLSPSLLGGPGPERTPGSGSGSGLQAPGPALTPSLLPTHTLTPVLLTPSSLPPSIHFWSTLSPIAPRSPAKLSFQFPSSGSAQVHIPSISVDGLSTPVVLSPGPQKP
# Procedure, shortened: as §1
# GABPA = target: T3, GABPA (Homo sapiens, UniProt Q06546 1-454); settings: protein: recombinant; tags: N-terminal GST; dsDNA, one strand shown
# T3 sequence: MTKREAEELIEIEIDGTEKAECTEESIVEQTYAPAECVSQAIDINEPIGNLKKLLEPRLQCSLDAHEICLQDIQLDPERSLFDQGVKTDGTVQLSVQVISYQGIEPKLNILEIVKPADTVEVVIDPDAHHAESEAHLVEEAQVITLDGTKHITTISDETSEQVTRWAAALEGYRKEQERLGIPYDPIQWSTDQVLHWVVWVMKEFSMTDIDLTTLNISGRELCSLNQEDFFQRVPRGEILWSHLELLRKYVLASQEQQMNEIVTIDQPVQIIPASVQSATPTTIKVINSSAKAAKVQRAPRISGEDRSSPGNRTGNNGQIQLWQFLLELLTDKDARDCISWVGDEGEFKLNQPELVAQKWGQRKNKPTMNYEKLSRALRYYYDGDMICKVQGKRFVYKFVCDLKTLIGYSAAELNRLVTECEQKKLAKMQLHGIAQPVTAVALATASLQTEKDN
# Procedure, shortened: as §1
# ERG = target: T4, ERG (Homo sapiens, UniProt P11308 1-479); settings: protein: recombinant; tags: N-terminal GST; dsDNA, one strand shown
# T4 sequence: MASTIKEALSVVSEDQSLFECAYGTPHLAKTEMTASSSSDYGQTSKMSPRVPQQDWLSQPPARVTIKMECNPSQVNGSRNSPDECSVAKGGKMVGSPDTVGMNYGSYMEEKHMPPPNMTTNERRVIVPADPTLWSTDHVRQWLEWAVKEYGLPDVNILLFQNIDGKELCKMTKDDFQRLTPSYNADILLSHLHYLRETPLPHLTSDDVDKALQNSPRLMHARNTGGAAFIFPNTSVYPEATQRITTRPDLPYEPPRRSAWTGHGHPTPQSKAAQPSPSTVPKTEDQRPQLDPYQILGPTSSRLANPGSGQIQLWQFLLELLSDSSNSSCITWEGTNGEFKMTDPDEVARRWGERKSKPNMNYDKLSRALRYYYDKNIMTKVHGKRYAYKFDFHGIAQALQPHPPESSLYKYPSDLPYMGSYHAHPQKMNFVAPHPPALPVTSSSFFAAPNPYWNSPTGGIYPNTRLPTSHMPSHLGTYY
# Procedure, shortened: as §1
# ELF1 = ELF1 (Homo sapiens, UniProt P32519 1-619); settings: protein: recombinant; tags: N-terminal GST; dsDNA, one strand shown
# Procedure, shortened: as §1
# EHF = target: T5, EHF (Homo sapiens, UniProt Q9NZC4 1-300); settings: protein: recombinant; tags: N-terminal GST; dsDNA, one strand shown
# T5 sequence: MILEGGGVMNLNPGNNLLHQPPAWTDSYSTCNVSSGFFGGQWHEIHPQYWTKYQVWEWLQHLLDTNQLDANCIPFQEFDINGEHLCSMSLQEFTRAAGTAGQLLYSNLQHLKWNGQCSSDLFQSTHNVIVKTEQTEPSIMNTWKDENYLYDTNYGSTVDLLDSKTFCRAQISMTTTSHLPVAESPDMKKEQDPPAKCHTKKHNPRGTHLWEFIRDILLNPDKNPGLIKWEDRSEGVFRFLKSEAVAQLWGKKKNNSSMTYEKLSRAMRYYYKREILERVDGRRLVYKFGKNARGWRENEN
# Procedure, shortened: as §1
# SPI1 = SPI1 (Homo sapiens, UniProt P17947 1-270); settings: protein: recombinant; tags: N-terminal GST; dsDNA, one strand shown
# Procedure, shortened: as §1
# SPIB = SPIB (Homo sapiens, UniProt Q01892 1-262); settings: protein: recombinant; tags: N-terminal GST; dsDNA, one strand shown
# Procedure, shortened: as §1
# ELK3 = target: T6, ELK3 (Homo sapiens, UniProt P41970 1-407); settings: protein: recombinant; tags: N-terminal GST; dsDNA, one strand shown
# T6 sequence: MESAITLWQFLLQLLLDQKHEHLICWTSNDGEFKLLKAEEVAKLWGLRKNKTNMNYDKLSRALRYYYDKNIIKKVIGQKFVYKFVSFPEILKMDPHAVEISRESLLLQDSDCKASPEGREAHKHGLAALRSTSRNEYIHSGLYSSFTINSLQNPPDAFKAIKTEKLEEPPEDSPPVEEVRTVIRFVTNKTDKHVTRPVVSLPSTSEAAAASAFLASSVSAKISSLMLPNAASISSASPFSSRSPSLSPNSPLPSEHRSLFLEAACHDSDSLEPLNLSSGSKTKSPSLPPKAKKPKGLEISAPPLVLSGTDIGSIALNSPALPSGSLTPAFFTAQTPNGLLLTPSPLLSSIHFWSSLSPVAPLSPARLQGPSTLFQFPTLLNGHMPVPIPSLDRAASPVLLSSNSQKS
# Procedure, shortened: as §1
# FEV = target: T7, FEV (Homo sapiens, UniProt Q99581 1-238); settings: protein: recombinant; tags: N-terminal GST; dsDNA, one strand shown
# T7 sequence: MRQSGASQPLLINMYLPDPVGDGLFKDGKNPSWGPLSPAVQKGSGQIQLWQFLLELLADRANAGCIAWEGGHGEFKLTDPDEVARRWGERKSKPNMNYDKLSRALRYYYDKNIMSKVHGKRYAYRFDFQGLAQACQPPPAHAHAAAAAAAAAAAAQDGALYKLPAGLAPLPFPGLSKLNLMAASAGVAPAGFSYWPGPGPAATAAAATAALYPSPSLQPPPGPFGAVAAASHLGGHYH
# Procedure, shortened: as §1
# ETV5 = ETV5 (Homo sapiens, UniProt P41161 1-510); settings: protein: recombinant; tags: N-terminal GST; dsDNA, one strand shown
# Procedure, shortened: as §1
# HSF1 = HSF1 (Homo sapiens, UniProt Q00613 1-529); settings: protein: recombinant; tags: N-terminal GST; chain copies: 3; dsDNA, one strand shown
# Procedure, shortened: as §1
# SPIC = target: T8, SPIC (Homo sapiens, UniProt Q8N5J4 1-248); settings: protein: recombinant; tags: N-terminal GST; dsDNA, one strand shown
# T8 sequence: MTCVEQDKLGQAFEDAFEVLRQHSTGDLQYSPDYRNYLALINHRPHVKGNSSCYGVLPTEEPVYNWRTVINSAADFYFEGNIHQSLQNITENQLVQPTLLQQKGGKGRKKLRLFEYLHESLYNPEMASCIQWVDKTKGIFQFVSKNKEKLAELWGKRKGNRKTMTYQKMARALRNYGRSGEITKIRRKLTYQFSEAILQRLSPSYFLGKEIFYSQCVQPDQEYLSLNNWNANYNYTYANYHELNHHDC
# Procedure, shortened: as §1
# ELF4 = ELF4 (Homo sapiens, UniProt Q99607 1-663); settings: protein: recombinant; tags: N-terminal GST; dsDNA, one strand shown
# Procedure, shortened: as §1
# ELK4 = target: T9, ELK4 (Homo sapiens, UniProt P28324-2 1-405); settings: protein: recombinant; tags: N-terminal GST; dsDNA, one strand shown
# T9 sequence: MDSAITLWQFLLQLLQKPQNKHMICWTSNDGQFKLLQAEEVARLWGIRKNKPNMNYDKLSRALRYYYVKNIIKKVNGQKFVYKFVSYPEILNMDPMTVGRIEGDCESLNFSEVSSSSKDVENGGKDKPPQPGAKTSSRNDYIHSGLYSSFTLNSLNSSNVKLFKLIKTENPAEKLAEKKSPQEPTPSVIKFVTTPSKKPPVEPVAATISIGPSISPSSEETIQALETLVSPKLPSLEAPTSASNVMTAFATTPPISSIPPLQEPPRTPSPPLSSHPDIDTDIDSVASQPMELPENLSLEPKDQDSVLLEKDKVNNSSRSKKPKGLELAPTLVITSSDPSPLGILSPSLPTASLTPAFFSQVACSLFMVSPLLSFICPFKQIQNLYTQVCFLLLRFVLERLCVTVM
# Procedure, shortened: as §1
# ETV2 = target: T10, ETV2 (Homo sapiens, UniProt O00321 1-342); settings: protein: recombinant; tags: N-terminal GST; dsDNA, one strand shown
# T10 sequence: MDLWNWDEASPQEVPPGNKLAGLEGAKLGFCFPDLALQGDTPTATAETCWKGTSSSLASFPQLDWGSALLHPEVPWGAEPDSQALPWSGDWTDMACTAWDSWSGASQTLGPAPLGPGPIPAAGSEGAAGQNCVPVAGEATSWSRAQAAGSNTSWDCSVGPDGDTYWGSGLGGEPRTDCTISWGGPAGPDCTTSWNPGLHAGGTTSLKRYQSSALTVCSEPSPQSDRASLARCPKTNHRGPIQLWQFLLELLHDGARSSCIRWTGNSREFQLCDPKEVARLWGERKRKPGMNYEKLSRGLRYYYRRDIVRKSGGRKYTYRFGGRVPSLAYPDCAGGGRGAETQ
# Procedure, shortened: as §1
# ELF3 = target: T11, ELF3 (Homo sapiens, UniProt P78545 1-371); settings: protein: recombinant; tags: N-terminal GST; dsDNA, one strand shown
# T11 sequence: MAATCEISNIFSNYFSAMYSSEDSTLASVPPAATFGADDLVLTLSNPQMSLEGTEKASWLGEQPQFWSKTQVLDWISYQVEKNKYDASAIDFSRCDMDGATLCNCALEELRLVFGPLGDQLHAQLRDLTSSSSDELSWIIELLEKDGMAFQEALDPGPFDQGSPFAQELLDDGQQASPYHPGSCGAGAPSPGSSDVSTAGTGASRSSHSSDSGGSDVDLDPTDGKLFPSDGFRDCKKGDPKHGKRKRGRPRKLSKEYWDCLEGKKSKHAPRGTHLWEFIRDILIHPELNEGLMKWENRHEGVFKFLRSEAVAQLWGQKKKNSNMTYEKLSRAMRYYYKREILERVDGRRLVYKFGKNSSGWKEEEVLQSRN
# Procedure, shortened: as §1
# CRX = CRX (Homo sapiens, UniProt O43186 1-299); settings: protein: recombinant; tags: N-terminal GST; dsDNA, one strand shown
# Procedure, shortened: as §1
# ETV1 = ETV1 (Homo sapiens, UniProt P50549 1-477); settings: protein: recombinant; tags: N-terminal GST; dsDNA, one strand shown
# Procedure, shortened: as §1
# Chain of HSF1 (Q00613 whole entry): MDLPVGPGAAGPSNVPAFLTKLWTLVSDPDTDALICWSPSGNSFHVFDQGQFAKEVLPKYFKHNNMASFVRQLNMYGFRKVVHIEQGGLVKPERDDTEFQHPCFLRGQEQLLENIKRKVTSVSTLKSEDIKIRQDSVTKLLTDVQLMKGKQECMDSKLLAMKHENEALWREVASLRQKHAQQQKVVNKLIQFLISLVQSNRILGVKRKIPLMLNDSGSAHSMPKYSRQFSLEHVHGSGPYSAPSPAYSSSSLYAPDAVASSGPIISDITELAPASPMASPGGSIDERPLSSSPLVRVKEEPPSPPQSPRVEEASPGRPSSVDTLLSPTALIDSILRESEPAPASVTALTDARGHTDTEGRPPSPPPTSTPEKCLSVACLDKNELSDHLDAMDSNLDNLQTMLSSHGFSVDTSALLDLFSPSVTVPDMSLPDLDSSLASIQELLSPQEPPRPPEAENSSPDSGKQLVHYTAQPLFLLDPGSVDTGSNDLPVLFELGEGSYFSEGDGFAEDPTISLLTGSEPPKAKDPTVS
# Chain of ELF4 (Q99607 whole entry): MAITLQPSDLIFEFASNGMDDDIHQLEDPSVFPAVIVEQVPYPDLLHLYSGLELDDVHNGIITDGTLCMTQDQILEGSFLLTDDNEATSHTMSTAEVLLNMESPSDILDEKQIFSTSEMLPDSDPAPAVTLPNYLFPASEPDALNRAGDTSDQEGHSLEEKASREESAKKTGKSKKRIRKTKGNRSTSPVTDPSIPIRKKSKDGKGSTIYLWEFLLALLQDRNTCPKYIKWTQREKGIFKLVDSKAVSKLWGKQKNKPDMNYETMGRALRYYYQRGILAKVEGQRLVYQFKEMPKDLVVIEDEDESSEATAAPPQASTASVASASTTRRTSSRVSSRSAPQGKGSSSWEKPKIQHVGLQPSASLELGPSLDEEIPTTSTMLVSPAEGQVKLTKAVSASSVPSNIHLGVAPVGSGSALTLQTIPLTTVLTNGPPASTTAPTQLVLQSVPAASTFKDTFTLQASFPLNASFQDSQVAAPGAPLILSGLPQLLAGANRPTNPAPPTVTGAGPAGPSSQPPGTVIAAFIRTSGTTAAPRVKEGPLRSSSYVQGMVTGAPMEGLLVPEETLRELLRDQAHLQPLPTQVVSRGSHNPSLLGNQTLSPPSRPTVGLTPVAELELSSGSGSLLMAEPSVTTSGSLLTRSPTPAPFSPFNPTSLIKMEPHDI
# Chain of CRX (O43186 whole entry): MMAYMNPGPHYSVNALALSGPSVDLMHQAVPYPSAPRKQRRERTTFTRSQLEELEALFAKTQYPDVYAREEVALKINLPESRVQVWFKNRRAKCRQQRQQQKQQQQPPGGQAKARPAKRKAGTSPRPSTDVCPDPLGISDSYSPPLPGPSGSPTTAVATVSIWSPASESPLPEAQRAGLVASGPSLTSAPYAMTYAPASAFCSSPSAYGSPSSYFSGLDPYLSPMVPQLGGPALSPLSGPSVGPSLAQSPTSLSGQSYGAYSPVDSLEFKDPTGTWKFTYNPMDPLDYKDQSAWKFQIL
# Chain of ETV1 (P50549 whole entry): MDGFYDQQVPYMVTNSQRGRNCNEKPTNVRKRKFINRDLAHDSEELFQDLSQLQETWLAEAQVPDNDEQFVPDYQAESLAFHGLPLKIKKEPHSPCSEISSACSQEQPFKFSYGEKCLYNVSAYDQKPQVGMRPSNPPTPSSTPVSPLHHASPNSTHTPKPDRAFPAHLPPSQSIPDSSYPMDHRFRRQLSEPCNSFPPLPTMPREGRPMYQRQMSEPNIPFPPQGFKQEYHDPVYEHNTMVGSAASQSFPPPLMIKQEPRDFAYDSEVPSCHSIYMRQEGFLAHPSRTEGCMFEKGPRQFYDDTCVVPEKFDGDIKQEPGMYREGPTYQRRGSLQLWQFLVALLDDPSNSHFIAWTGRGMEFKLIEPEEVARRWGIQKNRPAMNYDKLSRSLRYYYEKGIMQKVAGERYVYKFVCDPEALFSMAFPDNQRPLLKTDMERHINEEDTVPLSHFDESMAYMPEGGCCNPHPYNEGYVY
# Chain of SPIB (Q01892 whole entry): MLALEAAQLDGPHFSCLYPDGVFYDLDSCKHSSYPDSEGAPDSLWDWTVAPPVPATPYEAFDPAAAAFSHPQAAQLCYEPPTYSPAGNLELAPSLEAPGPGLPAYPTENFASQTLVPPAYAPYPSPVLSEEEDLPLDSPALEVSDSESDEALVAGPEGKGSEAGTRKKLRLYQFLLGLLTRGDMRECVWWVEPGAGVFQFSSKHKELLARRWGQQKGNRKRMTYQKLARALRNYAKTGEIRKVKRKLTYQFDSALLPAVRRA
# Chain of ELF1 (P32519 whole entry): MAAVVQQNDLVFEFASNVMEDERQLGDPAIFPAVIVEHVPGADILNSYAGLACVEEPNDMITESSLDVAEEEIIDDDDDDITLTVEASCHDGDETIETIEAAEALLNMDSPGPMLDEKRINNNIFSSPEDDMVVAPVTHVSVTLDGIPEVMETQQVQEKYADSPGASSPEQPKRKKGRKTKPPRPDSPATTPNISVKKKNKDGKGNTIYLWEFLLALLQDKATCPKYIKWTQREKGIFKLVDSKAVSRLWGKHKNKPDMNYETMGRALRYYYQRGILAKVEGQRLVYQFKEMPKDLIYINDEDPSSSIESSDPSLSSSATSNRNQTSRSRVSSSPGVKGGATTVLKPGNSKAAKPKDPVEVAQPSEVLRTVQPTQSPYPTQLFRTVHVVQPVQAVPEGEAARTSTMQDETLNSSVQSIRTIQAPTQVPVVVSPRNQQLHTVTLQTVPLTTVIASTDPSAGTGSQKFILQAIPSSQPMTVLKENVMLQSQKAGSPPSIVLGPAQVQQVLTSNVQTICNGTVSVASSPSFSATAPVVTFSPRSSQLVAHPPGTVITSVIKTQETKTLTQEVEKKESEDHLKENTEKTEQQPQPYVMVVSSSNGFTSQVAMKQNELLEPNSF
# Chain of ETV5 (P41161 whole entry): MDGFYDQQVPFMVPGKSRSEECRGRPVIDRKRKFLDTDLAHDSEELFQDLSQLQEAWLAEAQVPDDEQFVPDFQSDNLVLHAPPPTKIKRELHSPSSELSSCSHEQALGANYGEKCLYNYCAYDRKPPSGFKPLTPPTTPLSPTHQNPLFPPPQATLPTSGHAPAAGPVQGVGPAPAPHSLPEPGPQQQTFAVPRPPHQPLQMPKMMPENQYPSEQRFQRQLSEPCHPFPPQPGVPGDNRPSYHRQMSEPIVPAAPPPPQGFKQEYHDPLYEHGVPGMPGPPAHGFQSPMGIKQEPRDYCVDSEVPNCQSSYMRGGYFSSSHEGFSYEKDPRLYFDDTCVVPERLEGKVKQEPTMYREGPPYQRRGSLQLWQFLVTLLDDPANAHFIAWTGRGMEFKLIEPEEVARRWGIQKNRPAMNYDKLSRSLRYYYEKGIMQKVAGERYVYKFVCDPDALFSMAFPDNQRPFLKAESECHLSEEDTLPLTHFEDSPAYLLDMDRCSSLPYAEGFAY
sequence,measurement,setting,value
GTATCC,binding signal,FLI1,"1.88 fold enrichment (6-mer frequency, TF over GST control)"
same,binding signal,ELK1,"1.9 fold enrichment (6-mer frequency, TF over GST control)"
same,binding signal,GABPA,"1.78 fold enrichment (6-mer frequency, TF over GST control)"
same,binding signal,ERG,"1.89 fold enrichment (6-mer frequency, TF over GST control)"
same,binding signal,ELF1,"1.89 fold enrichment (6-mer frequency, TF over GST control)"
same,binding signal,EHF,"1.92 fold enrichment (6-mer frequency, TF over GST control)"
same,binding signal,SPI1,"1.7 fold enrichment (6-mer frequency, TF over GST control)"
same,binding signal,SPIB,"1.89 fold enrichment (6-mer frequency, TF over GST control)"
same,binding signal,ELK3,"1.88 fold enrichment (6-mer frequency, TF over GST control)"
same,binding signal,FEV,"2.08 fold enrichment (6-mer frequency, TF over GST control)"
same,binding signal,ETV5,"2.05 fold enrichment (6-mer frequency, TF over GST control)"
same,binding signal,HSF1,"1.14 fold enrichment (6-mer frequency, TF over GST control)"
same,binding signal,SPIC,"1.96 fold enrichment (6-mer frequency, TF over GST control)"
same,binding signal,ELF4,"1.85 fold enrichment (6-mer frequency, TF over GST control)"
same,binding signal,ELK4,"1.74 fold enrichment (6-mer frequency, TF over GST control)"
same,binding signal,ETV2,"1.78 fold enrichment (6-mer frequency, TF over GST control)"
same,binding signal,ELF3,"1.69 fold enrichment (6-mer frequency, TF over GST control)"
same,binding signal,CRX,"1.22 fold enrichment (6-mer frequency, TF over GST control)"
same,binding signal,ETV1,"1.86 fold enrichment (6-mer frequency, TF over GST control)"
